Two sequences from article PMC7862700, “An all-to-all approach to the identification of sequence-specific readers for epigenetic DNA modifications on cytosine” can be followed below.

Common to all, as to assay: DAPPL (digital affinity profiling via proximity ligation, sequencing); 10 mM Tris-HCl pH 7.5, 50 mM NaCl, 1 mM DTT, 4% glycerol, room temperature, 30 min; GST-TFs on glutathione beads, 16-mer random dsDNA library, 0.1% formaldehyde crosslink after washing; high values mean tight binding
Common to all, as to details: protein: recombinant; tags: N-terminal GST; dsDNA, one strand shown

The target in one test is T1, FLI1 (Homo sapiens, UniProt Q01543 1-452).
T1 sequence: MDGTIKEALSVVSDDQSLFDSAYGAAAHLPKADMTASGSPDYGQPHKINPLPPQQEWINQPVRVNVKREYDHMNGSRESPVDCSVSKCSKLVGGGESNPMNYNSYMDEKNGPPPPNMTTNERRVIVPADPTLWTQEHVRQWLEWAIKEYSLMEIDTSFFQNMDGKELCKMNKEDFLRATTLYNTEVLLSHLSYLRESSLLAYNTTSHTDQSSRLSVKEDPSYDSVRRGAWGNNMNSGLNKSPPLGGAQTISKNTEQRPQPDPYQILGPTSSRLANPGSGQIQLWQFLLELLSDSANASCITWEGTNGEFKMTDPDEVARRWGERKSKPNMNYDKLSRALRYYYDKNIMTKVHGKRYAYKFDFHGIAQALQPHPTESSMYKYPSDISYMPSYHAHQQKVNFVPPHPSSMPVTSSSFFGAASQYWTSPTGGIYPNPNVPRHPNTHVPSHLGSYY
In short, it runs like this: (§1)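 Pools were built from human transcription factors expressed in yeast as GST fusions, captured on glutathione beads and DNA-barcoded, along with a tag-only sample. Incubation with 200 nmole of a 16-mer random double-stranded DNA library lasted 30 min at room temperature in Tris/NaCl/DTT/glycerol buffer, and was followed by washing, 0.1% formaldehyde crosslinking, proximity ligation, PCR amplification and Illumina NextSeq500 sequencing. Binding signal is the quotient of each hexamer's read frequency for a factor and its frequency for the tag-only sample.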

Another test concerns the target T2, GABPA (Homo sapiens, UniProt Q06546 1-454).
T2 sequence: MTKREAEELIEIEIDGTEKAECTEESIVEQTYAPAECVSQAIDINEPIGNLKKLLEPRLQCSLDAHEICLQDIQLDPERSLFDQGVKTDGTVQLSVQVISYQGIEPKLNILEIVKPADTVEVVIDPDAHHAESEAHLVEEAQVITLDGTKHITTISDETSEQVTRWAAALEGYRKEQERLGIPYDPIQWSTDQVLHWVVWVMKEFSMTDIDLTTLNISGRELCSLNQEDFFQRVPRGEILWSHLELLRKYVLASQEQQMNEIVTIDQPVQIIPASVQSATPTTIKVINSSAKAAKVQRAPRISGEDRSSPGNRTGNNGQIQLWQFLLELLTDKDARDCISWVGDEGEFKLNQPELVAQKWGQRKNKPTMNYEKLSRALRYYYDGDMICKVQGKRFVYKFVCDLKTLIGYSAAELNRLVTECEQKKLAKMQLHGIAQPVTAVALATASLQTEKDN
In short, it runs like this: as §1

In the next test the target is T3, EHF (Homo sapiens, UniProt Q9NZC4 1-300).
T3 sequence: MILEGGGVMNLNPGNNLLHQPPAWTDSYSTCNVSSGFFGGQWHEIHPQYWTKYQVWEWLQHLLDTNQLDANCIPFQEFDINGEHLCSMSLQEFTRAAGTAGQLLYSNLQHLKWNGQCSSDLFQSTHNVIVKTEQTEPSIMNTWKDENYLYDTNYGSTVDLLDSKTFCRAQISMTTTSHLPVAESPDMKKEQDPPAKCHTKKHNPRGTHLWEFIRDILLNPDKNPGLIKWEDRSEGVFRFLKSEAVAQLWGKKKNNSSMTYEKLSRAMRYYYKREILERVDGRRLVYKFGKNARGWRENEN
In short, it runs like this:
as §1

Another test deals with T4, ELK3 (Homo sapiens, UniProt P41970 1-407).
T4 sequence: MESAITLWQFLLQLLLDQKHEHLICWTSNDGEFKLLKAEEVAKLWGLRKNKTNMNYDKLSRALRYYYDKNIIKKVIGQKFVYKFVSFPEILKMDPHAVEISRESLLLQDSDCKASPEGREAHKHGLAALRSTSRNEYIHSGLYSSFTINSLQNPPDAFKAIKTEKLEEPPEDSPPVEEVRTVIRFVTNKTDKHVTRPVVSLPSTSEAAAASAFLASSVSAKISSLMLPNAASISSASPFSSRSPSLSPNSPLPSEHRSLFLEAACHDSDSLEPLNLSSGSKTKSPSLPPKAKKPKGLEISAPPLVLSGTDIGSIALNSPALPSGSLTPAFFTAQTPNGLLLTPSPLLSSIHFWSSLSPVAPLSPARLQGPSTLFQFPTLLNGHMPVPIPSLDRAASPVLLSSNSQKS
In short, it runs like this: as §1

For the next test, the target named is ETV5 (Homo sapiens, UniProt P41161 1-510). In short, it runs like this:
as §1

In another test the target is T5, SPIC (Homo sapiens, UniProt Q8N5J4 1-248).
T5 sequence: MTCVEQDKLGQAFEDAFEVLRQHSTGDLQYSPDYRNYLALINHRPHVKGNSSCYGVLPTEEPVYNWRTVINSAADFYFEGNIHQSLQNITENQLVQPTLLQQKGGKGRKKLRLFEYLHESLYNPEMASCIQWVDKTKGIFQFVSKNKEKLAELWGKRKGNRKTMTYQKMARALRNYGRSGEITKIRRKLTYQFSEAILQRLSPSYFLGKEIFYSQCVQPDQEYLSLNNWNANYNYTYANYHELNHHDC
In short, it runs like this:
as §1

The target of a further test is T6, ERF (Homo sapiens, UniProt P50548 1-548).
T6 sequence: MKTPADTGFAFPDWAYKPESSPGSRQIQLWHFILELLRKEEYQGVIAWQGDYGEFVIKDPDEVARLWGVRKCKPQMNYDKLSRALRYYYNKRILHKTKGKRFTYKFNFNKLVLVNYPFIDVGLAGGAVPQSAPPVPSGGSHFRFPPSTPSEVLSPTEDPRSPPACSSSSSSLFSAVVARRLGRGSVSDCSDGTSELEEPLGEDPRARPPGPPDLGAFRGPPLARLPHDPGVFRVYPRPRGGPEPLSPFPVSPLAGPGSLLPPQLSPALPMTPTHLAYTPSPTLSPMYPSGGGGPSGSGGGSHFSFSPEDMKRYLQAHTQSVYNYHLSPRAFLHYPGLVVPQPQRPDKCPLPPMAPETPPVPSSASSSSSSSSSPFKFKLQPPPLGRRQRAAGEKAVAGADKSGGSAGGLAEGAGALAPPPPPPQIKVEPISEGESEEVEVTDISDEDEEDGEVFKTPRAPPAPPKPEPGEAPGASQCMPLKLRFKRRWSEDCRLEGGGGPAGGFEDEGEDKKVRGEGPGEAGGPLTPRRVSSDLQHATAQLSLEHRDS
In short, it runs like this: as §1

In a further test the target is T7, ERG (Homo sapiens, UniProt P11308 1-479).
T7 sequence: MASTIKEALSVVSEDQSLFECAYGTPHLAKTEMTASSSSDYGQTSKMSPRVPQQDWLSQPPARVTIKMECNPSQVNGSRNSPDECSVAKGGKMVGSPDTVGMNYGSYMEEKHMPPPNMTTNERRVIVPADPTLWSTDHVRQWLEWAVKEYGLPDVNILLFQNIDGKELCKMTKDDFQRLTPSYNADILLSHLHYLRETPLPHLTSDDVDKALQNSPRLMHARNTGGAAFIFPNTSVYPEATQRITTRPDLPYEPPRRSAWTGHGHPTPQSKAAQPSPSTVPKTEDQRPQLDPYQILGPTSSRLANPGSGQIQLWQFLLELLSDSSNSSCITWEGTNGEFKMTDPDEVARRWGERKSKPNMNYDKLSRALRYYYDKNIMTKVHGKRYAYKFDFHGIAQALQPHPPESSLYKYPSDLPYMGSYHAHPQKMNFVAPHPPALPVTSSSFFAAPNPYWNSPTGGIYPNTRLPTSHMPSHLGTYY
In short, it runs like this:
as §1

The target in the next test is SPI1 (Homo sapiens, UniProt P17947 1-270). In short, it runs like this: as §1
The next test deals with SPIB (Homo sapiens, UniProt Q01892 1-262). In short, it runs like this: as §1
Chain of SPIB (Q01892 whole entry): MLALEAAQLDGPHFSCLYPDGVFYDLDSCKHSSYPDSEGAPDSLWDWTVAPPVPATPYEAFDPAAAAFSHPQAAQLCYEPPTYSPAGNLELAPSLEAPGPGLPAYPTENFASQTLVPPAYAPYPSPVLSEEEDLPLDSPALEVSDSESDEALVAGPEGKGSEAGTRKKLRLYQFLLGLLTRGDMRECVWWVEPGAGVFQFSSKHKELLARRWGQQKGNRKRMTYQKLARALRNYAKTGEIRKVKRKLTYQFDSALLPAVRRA
The next test addresses T8, ELF5 (Homo sapiens, UniProt Q9UKW6-2 1-255).
T8 sequence: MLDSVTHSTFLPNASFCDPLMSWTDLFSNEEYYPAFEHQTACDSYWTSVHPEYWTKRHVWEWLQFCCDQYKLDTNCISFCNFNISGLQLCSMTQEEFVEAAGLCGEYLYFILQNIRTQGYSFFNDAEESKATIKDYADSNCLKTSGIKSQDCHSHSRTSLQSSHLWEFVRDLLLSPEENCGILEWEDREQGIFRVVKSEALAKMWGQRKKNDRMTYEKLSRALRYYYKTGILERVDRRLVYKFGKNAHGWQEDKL
In short, it runs like this: as §1

A further test has as its target T9, ETV3 (Homo sapiens, UniProt P41162-2 1-143).
T9 sequence: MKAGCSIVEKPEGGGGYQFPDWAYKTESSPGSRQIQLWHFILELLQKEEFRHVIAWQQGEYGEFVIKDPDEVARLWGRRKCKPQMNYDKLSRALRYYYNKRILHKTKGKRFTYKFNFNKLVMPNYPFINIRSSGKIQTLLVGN
In short, it runs like this: as §1

In a further test the target is ETV6 (Homo sapiens, UniProt P41212 1-452). In short, it runs like this: as §1
Chain of ETV6 (P41212 whole entry): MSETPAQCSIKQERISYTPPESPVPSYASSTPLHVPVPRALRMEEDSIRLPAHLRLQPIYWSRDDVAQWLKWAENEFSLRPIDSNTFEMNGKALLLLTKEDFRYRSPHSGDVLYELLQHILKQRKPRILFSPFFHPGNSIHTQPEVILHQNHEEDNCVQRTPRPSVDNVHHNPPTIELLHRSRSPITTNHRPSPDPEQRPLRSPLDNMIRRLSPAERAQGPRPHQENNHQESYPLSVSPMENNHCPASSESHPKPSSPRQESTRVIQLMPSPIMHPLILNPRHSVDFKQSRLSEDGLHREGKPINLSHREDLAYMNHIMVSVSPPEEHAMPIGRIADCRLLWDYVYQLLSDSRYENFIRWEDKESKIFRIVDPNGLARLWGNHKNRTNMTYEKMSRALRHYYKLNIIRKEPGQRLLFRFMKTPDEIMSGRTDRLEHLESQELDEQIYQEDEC

Chain of ETV5 (P41161 whole entry): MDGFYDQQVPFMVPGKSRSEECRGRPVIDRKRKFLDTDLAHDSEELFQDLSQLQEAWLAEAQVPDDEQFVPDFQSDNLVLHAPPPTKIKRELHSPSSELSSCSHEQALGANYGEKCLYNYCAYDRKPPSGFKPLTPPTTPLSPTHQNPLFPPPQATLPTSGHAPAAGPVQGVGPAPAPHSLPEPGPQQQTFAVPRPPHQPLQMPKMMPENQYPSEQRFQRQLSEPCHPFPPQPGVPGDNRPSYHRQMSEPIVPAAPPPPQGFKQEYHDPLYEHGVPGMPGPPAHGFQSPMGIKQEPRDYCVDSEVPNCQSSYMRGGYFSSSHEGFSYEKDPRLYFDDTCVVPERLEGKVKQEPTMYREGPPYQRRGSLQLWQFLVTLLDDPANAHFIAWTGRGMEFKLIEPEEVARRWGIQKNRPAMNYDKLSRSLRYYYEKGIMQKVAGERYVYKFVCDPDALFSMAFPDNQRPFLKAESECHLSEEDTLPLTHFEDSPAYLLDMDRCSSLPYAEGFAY

In the case of TGGGTA, the binding signal in the test with FLI1 is 1.04 fold enrichment (6-mer frequency, TF over GST control); with GABPA, 1.05 fold enrichment (6-mer frequency, TF over GST control); in the test with EHF, 1.01 fold enrichment (6-mer frequency, TF over GST control); with ELK3 it was 1.12 fold enrichment (6-mer frequency, TF over GST control); in the test with ETV5, 1.02 fold enrichment (6-mer frequency, TF over GST control); with SPIC, 1.03 fold enrichment (6-mer frequency, TF over GST control). The binding signal with ERF is 1.14 fold enrichment (6-mer frequency, TF over GST control).

For AGTAAC, the binding signal with FLI1 was 1.02 fold enrichment (6-mer frequency, TF over GST control); in the test with ERG it was 1.02 fold enrichment (6-mer frequency, TF over GST control); with EHF, 1 fold enrichment (6-mer frequency, TF over GST control); with SPI1, 1.07 fold enrichment (6-mer frequency, TF over GST control); with SPIB it was 1 fold enrichment (6-mer frequency, TF over GST control); with ELK3, 1.01 fold enrichment (6-mer frequency, TF over GST control). Moreover, the binding signal in the test with ETV5 is 1.03 fold enrichment (6-mer frequency, TF over GST control); with SPIC, 1.07 fold enrichment (6-mer frequency, TF over GST control); with ERF, 1.01 fold enrichment (6-mer frequency, TF over GST control); in the test with ELF5, 1.09 fold enrichment (6-mer frequency, TF over GST control); with ETV3 it was 1.09 fold enrichment (6-mer frequency, TF over GST control); with ETV6, 1.09 fold enrichment (6-mer frequency, TF over GST control).
